BAZ2B block: inhibitors of human BAZ2B bromodomain; Potency, µM (doses to about 114 µM), without a hit: at the top dose activity change, negative = inhibition, actives largely listed as inhibitors; Q9UIF8; AlphaScreen BAZ2B-H3K14Ac peptide displacement; 360,000 tested, 4.4% active; further: on the % scale 0 is the no-effect control and ±100 the full control effect; nearly all actives have a fitted effect of over 60% in size
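AlphaScreen displacement of biotin-H3(5-23)K14Ac peptide (50 nM final) from BAZ2B (50 nM final) in PBS pH 7.4, 0.01% Tween-20; complex preformed 30 min RT, then compounds (top 110 uM) 30 min RT, beads 20 min dark.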
PLK1 PBD inh: blocks phosphopeptide binding to human PLK1 polo-box domain | P53350 | Plk1 PBD binding of FITC phosphopeptide, fluorescence polarization | Potency, µM, without a hit: max response, negative = inhibition, most hits filed as inhibitors | 360,000 tested, 2.8% active | AID 720504; further: series mostly up to about 57 µM; on the % scale 0 is the no-effect control and ±100 the full control effect; nearly all actives have a fitted effect of over 65% in size
JMJD2A Tudor: blocks the human JMJD2A Tudor domain | Potency, µM (doses to about 114 µM), without a hit: at the top dose activity change, negative = inhibition, actives largely listed as inhibitors | 390,000 tested, 4.4% active | AlphaScreen JMJD2A-Tudor / H3K4me3 peptide binding | AID 504339 | O75164; further: on the % scale 0 is the no-effect control and ±100 the full control effect; nearly all actives have a fitted effect of over 50% in size
HP1b chromo inh: HP1-beta chromodomain-methylated histone interaction inhibition. 390,000 tested, 0.56% active. P83916. Potency, µM (doses to about 114 µM), for inactives: at the highest dose activity change, negative = inhibition, actives largely listed as inhibitors. AlphaScreen HP1-beta / biotin-H3K9me3 peptide binding; further: nearly all actives have a fitted effect of over 70% in size
Target sequence (P83916 whole entry, looked up): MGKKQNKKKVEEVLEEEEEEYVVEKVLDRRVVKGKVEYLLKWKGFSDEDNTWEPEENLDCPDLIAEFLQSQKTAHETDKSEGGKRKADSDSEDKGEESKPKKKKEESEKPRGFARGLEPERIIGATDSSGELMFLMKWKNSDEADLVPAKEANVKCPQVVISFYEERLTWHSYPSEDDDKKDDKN
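HP1-beta protein (50 nM final) preincubated 30 min at room temperature with biotinylated H3(1-18)K9me3 peptide (50 nM) in PBS pH 7.4, 0.01% Tween-20, then compound added for 30 min. AlphaScreen streptavidin donor/nickel chelate acceptor beads (10 ug/mL final), 30 min dark, luminescence read.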
G9a block: G9a (human) methyltransferase inhibition | Q96KQ7 | G9a H3K9 monomethylation, AlphaScreen, 2 h | Potency, µM (highest dose often 102 µM), without a hit: top-dose activity, negative = inhibition, most hits filed as inhibitors | 350,000 tested, 8.8% active | AID 504332; further: on the % scale 0 is the no-effect control and ±100 the full control effect; nearly all actives have a fitted effect of over 75% in size
Target sequence (Q96KQ7 913-1193 limits assumed): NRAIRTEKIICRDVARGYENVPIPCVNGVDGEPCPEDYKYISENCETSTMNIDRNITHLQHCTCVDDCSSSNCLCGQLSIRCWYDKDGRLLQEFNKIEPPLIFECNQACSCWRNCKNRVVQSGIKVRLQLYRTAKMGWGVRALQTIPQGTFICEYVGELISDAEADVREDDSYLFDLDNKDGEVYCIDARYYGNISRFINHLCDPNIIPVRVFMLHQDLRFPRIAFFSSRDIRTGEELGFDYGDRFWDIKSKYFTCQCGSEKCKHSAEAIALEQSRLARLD
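G9a (20 nM) was preincubated 15 min with compound, then reacted 2 h at room temperature with 500 nM biotin-H3K9 peptide and 20 µM SAM. Monomethyl-H3K9 detected by AlphaScreen using anti-H3K9me1 antibody.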
12-LOX inh: inhibitors of human 12S-lipoxygenase ALOX12; P18054; purified 12hLO, xylenol orange hydroperoxide absorbance; Potency, µM (doses to about 108 µM), for inactives: at the top dose activity change, negative = inhibition, usual class: inhibitors; 580,000 tested, 1.1% active; AID 1671190; further: on the % scale 0 is the no-effect control and ±100 the full control effect
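Hydroperoxide product was detected by ferrous iron/xylenol orange as the 573 to 405 nm absorbance ratio. Arachidonic acid at 40 uM (final) was turned over for 30 min at room temperature by 150 nM human 12hLO, pH 7.0 Hepes buffer, after 15 min compound preincubation.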
Starred values were filed as active, the others as inactive; ? = inconclusive; nt = no result shown; [ ] = remark or other dose. This is a sample that favours compounds with a hit; in the whole collection about 9% have one here. The call rests on the fitted dose curve; in most records, active means well fitted curve in the direction sought with a large enough effect; inconclusive means small, poorly fitted or top-dose-only effect, or another doubt; inactive means no such curve, though single readings can be large; an effect the other way counts as inactive or inconclusive. Potency means the concentration at half of the fitted maximal effect.

SMILES | BAZ2B block | PLK1 PBD inh | JMJD2A Tudor | HP1b chromo inh | G9a block | 12-LOX inh
CCOC(=O)c1c(N)sc(C(O)(C(F)(F)F)C(F)(F)F)c1-c1ccc(OC)cc1OC | ? | -10% | -23% | 26% | 79µM* | 9%
c1ccc(-n2cnc3ccccc32)nc1 | 9% | -10% | -7% | 32% | nt | 0%
O=[N+]([O-])c1ccc(N2CCN(S(=O)(=O)c3ccccc3[N+](=O)[O-])CC2)cc1NCc1cccnc1 | -7% | 5% | -25% | 11% | ? | -9%
CCOC(=O)COc1ccc(C)cc1-c1ccno1 | 18% | 3% | 4% | 24% | -2%[12.7 µM] | 0%
COc1cccc(-n2c(=S)sc3c(=O)n(-c4ccccc4OC)c(=S)[nH]c32)c1 | ? | ? | ? | -6% | ? | -5%
CC(C)(C)N1CC2([N+](=O)[O-])CN(C(C)(C)C)CC([N+](=O)[O-])(C1)C2 | 1% | 0% | -3% | 48% | 12%[2.33 µM] | 0%
CCN(CC(=O)Nc1ccc(OC)cc1)C(=O)Cc1cccs1 | 50µM* | -7% | ? | -22% | 6%[0.501 µM] | ?
Cc1ccc(NC(=S)NNC(=O)CCn2cc(C)cn2)cc1 | -2% | 0% | -11% | 29% | 50µM* | 28%
CCCc1nnc(NC(=O)CSc2ncn[nH]2)s1 | -39% | -14% | -15% | 21% | 35µM* | ?
Cc1cc(C)nc(Nc2ncc(O)n2-c2ccc(F)cc2)n1 | nt | nt | nt | nt | nt | -3%
COc1ccc(C(=O)COC(=O)CCN2C(=O)C3C4CCC(C4)C3C2=O)cc1 (stereo not drawn) | -11% | -8% | -7% | -5% | 7%[59 µM] | 1%
COc1ccccc1CCC(=O)N1CCN(C(=O)c2ccccc2)CC1 | 4% | -12% | -1% | 21% | 24% | 119%
Cc1ccc(NC(=O)Nc2cccs2)cc1 | ? | -9% | -22% | 2% | ? | 389%
Cc1ccccc1C(C)NC(=O)CSc1nc2cc([N+](=O)[O-])ccc2o1 (stereo not drawn) | nt | nt | nt | nt | nt | 25µM*
CCC(C(=O)OCC(=O)c1ccc(OC)cc1OC)c1ccccc1 (stereo not drawn) | ? | -4% | -4% | 83% | 22%[59 µM] | ?
O=C(CSc1nnc(-c2ccco2)n1Cc1ccccc1)OC1CCCCC1 | ? | -10% | -23%[57.1 µM] | 2% | 50µM* | -4%
Cc1noc(C)c1NC(=O)Nc1cccc2c1O[C@@H](CN(C)Cc1ccc3c(c1)OCO3)[C@@H](C)CN([C@H](C)CO)C2=O | nt | -9% | -16% | 73% | nt | -8%
CCOc1ccccc1C1NC(=O)N(CC(=O)Nc2ccc(Cl)cc2F)C2=C1C(=O)OC2 (stereo not drawn) | nt | nt | nt | nt | nt | -24%
CCOc1ccccc1NC(=S)NC1CCCCC1 | -23% | -16% | -18% | 5% | -17%[59 µM] | ?
Cc1sc(NC(=O)C2CCCCC2C(=O)O)c(C(N)=O)c1-c1ccccc1 (stereo not drawn) | -2% | ? | -16% | -9% | 35µM* | ?
COc1cc(C2c3c(-c4ccccc4O)n[nH]c3C(=O)N2CCO)cc(OC)c1OC (stereo not drawn) | nt | nt | nt | nt | nt | -2%
CCCCOc1ccc(Cc2c(COCC)[nH]c(=S)[nH]c2=O)cc1 | -3% | -29% | 5%[11.4 µM] | 49% | nt | ?
O=C(NN1C(=O)/C(=C/c2ccc(O)cc2)SC1=S)c1cccc(O)c1 | ? | 73% | ? | -15% | 45µM* | 27%
CCO/C(C)=C1\C(=O)Nc2ccccc21 | 7% | -15% | -8% | 40% | 50µM* | -5%
CCN(C(=O)COC(=O)c1cc(-c2ccc(C)o2)nc2ccccc12)C1CCS(=O)(=O)C1 (stereo not drawn) | -2% | -12% | 89µM* | 5% | 2µM* | ?
SMILES | BAZ2B block | PLK1 PBD inh | JMJD2A Tudor | HP1b chromo inh | G9a block | 12-LOX inh
O=[N+]([O-])c1ccc(CN2CCN(c3ccc4ccccc4n3)CC2)cc1 | ? | -5% | -22% | 22% | -40% | 50µM*
C=CCn1c(CSc2nnc(-c3ccccc3)n2C)n[nH]c1=S | -3% | -5% | 10µM* | 41% | nt | 0%
O=c1c2c(-c3ccccc3)csc2ncn1/N=C/c1cn(-c2ccccc2)nc1-c1cccs1 | nt | nt | ? | 24% | nt | nt
Cc1ccc(CN2C3=NCCCN3c3ccccc32)cc1 | 5% | 24µM* | -27%[11.4 µM] | -8% | -40% | 0%
Cc1cccc(OCCc2noc(C3CCCCN3Cc3cccnc3)n2)c1 (stereo not drawn) | nt | nt | nt | nt | nt | 36%
Cn1cccc1Cc1nnc(SCC(=O)N2CCCC2)n1CCc1ccccc1 | ? | -5% | -26% | 12% | ? | 14%
O=C(NC1=NCCS1)c1ccccc1OCc1ccccc1Cl | 15% | -12% | 7% | 56% | -4% | 12%
C=CCOC(=O)C1=C(C)NC(SCC(=O)N(CC)CC)=C(C#N)C1c1ccco1 (stereo not drawn) | -1% | 0% | 3% | 22% | ? | 17%
Fc1ccccc1-c1ccc(-c2nn3c(-c4ccco4)nnc3s2)o1 | nt | nt | nt | nt | nt | 8.9µM*
CN(C)C(CNC(=O)c1cc(S(=O)(=O)N(C)c2ccc(F)cc2)ccc1Cl)c1ccco1 (stereo not drawn) | -19% | 2% | -15% | 12% | -33%[12.7 µM] | 0%
Cc1ccccc1Nc1nc(-c2sc(NC(=O)c3ccc([N+](=O)[O-])cc3)nc2C)cs1 | 45µM* | nt | nt | nt | 25µM* | nt
O=C(C1CCCN(c2ncnc3c2nc2n3CCCCC2)C1)N1CCN(c2ccc(F)cc2)CC1 (stereo not drawn) | -29% | 27µM* | ? | -16% | -9% | 1%
O=C(NNc1ccccc1F)c1ccccc1 | 2% | -7% | -11% | 40% | 28µM* | 6%
CNc1nnc(-c2ccc(N(C)C)cc2)s1 | 3% | -2% | -24% | 22% | 7.9µM* | -18%
CCn1c(C(C)NC(=O)c2cccs2)n[nH]c1=S (stereo not drawn) | -5% | -10% | 7.1µM* | 9% | 13µM* | 10%
CCCOc1ccc(/C=c2\sc3ncnn3c2=O)cc1 | -2% | -12% | -24% | 13% | -4% | -6%
Cc1ccc(/C=C2\SC(=S)N(NS(=O)(=O)c3ccc(C)cc3)C2=O)cc1 | 50µM* | 27µM* | ? | -5% | nt | 35µM*
CCSc1nc2sc3c(c2c(=O)n1CC)CC(C)(C)OC3 | -4% | 4% | -6% | 40% | 25%[59 µM] | ?
CCn1c(SCC(=O)c2ccc(O)c(O)c2)nnc1-c1ccccc1OC | 79µM* | -4% | 28µM* | ? | ? | ?
C(=N\Nc1ccc2nncn2n1)/c1ccccn1 | -27% | -10% | ? | 26% | -4% | 17%
